ABHD5 PLIN5 PPI: inhibitors of human ABHD5-perilipin-5 interaction; Q00G26+Q8WTS1; Split G. princeps luciferase complementation, luminescence, 4 h; inhibition, % at 4 µM; 360,000 tested, 0.78% active; AID 602281;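 active means inhibition above the mean inhibition across every tested compound plus 3 SD, cut at about 22% in these data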;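 further: 0% = DMSO only wells and the 100% control is not disclosed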
TLR4-MyD88 BLA: inhibitors of human TLR4-MyD88 binding; O00206+Q99836; inhibition, % at 8.4 µM; HeLa CL3-4 TLR4/MyD88 BLA complementation, FRET ratio; 200,000 tested, 0.18% active; in the data active means inhibition above about 25%;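 further: 0% = vehicle and 100% = reference inhibitor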
TLR9-MyD88 inh: blocks human TLR9 binding to MyD88; inhibition, % at 4.98 µM; 340,000 tested, 0.21% active; CHO BLA complementation TLR9-MyD88, CCF4 FRET ratio; Q9NR96+Q99836; AID 504734;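 active means inhibition above the mean over all tested compounds plus 3 SD, cut at about 21% in these data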;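 further: 0% = DMSO only wells and 100% = clavulanate BLA inhibitor control wells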
NOD2 RIPK2 PPI: inhibitors of human NOD2-RIPK2 interaction | CHO BLA complementation NOD2-RIPK2, CCF4 ratio | inhibition, % at 4.98 µM | 360,000 tested, 0.38% active; in the data active means inhibition above about 21%;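 further: 0% = vehicle only and 100% = reference blocker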
B2AR ag: human beta-2 adrenergic receptor agonism by FAP; Am2.2-beta2AR cells, FAP receptor internalization, flow cytometry; response, % (concentration not given with the values); 340,000 tested, 0.43% active; AID 504454;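 active means response above a set limit, near 3 SD of response in nonfluorescent compounds, cut at about 42% in these data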
Target sequence (P07550 whole entry, looked up): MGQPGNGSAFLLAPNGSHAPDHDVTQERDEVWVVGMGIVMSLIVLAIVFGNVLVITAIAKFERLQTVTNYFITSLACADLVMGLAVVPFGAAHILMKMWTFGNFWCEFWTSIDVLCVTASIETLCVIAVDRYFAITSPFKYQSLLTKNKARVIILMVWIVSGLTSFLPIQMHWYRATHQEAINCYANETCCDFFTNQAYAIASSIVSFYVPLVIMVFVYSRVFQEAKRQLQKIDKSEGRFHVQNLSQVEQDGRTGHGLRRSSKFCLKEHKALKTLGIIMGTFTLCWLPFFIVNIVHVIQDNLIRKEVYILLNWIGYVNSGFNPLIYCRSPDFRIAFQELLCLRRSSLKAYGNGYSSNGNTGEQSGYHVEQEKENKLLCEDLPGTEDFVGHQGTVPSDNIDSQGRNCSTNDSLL
NTR1 agonist: agonists of human neurotensin receptor NTR1; P30989; NTR1-U2OS beta-arrestin-GFP spot imaging, agonist mode; activation, % at 20 µM; 330,000 tested, 0.17% active;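 active means activation at or above 40% of the spot to cytoplasm intensity ratio, with at least 20 cells analyzed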;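 further: 0% = DMSO without peptide and 100% = 100 nM NTR1 peptide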
ABHD5-PLIN5 conf: confirmation of human ABHD5-PLIN5 interaction inhibitors; shares compounds with ABHD5 PLIN5 PPI; biochemical ABHD5-PLIN5 interaction, luminescence; inhibition, % at 4 µM; 2,200 tested, 67% active; AID 651612; in the data active means inhibition above about 23%;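 further: 0% = DMSO vehicle wells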
HNF4 counter: counter-screen for ABHD5-PLIN5 inhibitors: HNF4 split-luciferase; shares compounds with ABHD5 PLIN5 PPI; 2,200 tested, 77% active; HNF4 dimerization, luminescence, biochemical; inhibition, % at 4 µM;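 active means mean inhibition across replicate wells exceeding the computed hit threshold, cut at about 13% in these data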;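 further: light from luciferase halves that rejoin when HNF4 fusion proteins dimerize; 0% = DMSO only wells and the 100% control is not given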
* marks the source's active call; other numbers are inactive results; / = no result shown. In the library only some 1.5% were active in any assay of this set; here they are far more common.

SMILES	ABHD5 PLIN5 PPI	TLR4-MyD88 BLA	TLR9-MyD88 inh	NOD2 RIPK2 PPI	B2AR ag	NTR1 agonist	ABHD5-PLIN5 conf	HNF4 counter
C=C(C(=O)Oc1ccccc1C(C)(C)C)c1ccccc1	/	/	/	/	/	12.9	/	/
CC(O)(c1ccc(F)c(F)c1)c1nc(-c2ccc(F)c(Cl)c2)cs1 (centres undefined)	-11.2	/	/	-4.4	/	/	/	/
COc1ccc(/C=C/C(=O)c2ccc(NC3=NCCCS3)cc2)cc1OC	36.1*	7.9	8.8	10.5	8.9	1.4	46.7*	39.9*
COc1cc(/C=C2\COC/C(=C\c3cc(OC)c(OC)c(OC)c3)C2=O)cc(OC)c1OC	47.1*	/	11.6	9.8	43.0*	/	101.4*	100.6*
Cc1cccc(C)c1NC(=O)C1C(c2ccccc2)=Nc2ccccc2N1C(=O)c1cnccn1 (centres undefined)	0.3	/	/	-9.3	/	/	/	/
COc1ccc(C)c2sc(N(CCCN(C)C)C(=O)c3ccc4c(c3)OCCO4)nc12	23.4*	/	-0.7	5.3	28.2	1.8	17.2	7.9
COc1cc(/C=C/C(=O)O)ccc1O	4.2	/	-1.1	-7.0	2.7	5.3	/	/
CC(C)NC(=O)/C(C#N)=C/c1cccc(NC(=O)c2ccccc2Cl)c1	28.2*	4.5	0.5	-6.2	28.3	6.1	65.2*	56.7*
CCN1C/C(=C/c2cccc([N+](=O)[O-])c2)C(=O)/C(=C/c2cccc([N+](=O)[O-])c2)C1	40.3*	6.6	1.1	-4.1	87.2*	/	101.6*	97.1*
O=C(/C=C/c1cccc([N+](=O)[O-])c1)c1cccs1	74.2*	10.8	8.4	1.5	14.8	25.4	97.3*	102.2*
COc1ccc(C(O)c2nc(-c3ccccc3)cs2)cc1 (centres undefined)	0.0	/	/	0.2	/	/	/	/
Cn1c(N=Nc2ccc(N3CCOCC3)cc2)[n+](C)c2ccccc21	24.4*	4.9	-3.7	-6.5	-11.8	/	20.9	39.1*
Cc1ccc(S(=O)(=O)Nc2ccc(Nc3nccn4c(-c5ccc6ccccc6c5)cnc34)cc2)cc1	-0.6	/	/	-9.8	/	/	/	/
Cn1c(N)c(C(=O)N/N=C/c2ccccc2)sc1=S	-4.7	/	-0.4	2.2	8.6	3.1	/	/
CCNC(=S)N/N=C(\C)c1ccc(Cl)s1	4.9	-4.7	-6.4	-13.0	-6.6	2.0	/	/
Cc1cc(C)cc(N2C(=O)C=CC2=O)c1	35.1*	/	15.9	17.6	15.9	/	28.8*	88.5*
CN(C)S(=O)(=O)c1cccc(NC(=O)COC(=O)/C=C/c2ccco2)c1	24.9*	-10.0	-4.8	-1.5	-5.6	-0.7	21.5	27.3*
CCCCCCCCCc1conc1C(=O)/C=C/c1oc2c(c1C)CCC(C)C2 (centres undefined)	41.6*	/	/	-13.9	/	/	36.6*	-1.2
Cc1ccc(-c2cc(C(=O)Nc3nccs3)c3ccccc3n2)o1	10.7	2.4	-3.7	-2.4	-1.4	-0.5	/	/
O=C(NC1CCCCC1)C(c1ccccc1F)n1c(=O)c(-c2ccco2)nc2ccccc21 (centres undefined)	71.6*	/	/	-2.4	/	/	85.3*	31.2*
COC1=CC(=O)C=C(OC)C1=O	78.7*	/	15.0	21.9*	53.0*	/	87.9*	105.0*
C=CC(=O)N1c2ccccc2Sc2ccc(NC(=O)OCC)cc21	30.4*	3.5	-5.2	-10.2	6.4	10.6	61.5*	29.4*
COC(=O)c1c(-c2ccc(OC)cc2)sc2cc3c(cc12)OCO3	-9.4	/	-15.5	-13.3	-6.0	6.5	/	/
C#CCOCCOCCOCCNc1nc(N2CCN(C(=O)CCCCCCCCCCNC(=O)[C@@H](CCSC)n3cc(CCO)nn3)CC2)nc(N2CCN(C(=O)CCCCCCCCCCNC(=O)[C@@H]([C@H](C)O)n3cc(C)nn3)CC2)n1	52.7*	/	2.4	-5.9	9.1	1.5	8.3	-16.6
CCCCC[C@@H](/C=C/C1C(=O)C=C[C@H]1C/C=C\CCCC(=O)OC)OC(C)=O (some centres undefined)	27.5*	/	-1.9	11.5	22.5	/	41.9*	63.2*
SMILES	ABHD5 PLIN5 PPI	TLR4-MyD88 BLA	TLR9-MyD88 inh	NOD2 RIPK2 PPI	B2AR ag	NTR1 agonist	ABHD5-PLIN5 conf	HNF4 counter
Cc1cccc(-c2nc(NCCN(C)C)c3ccccc3n2)c1	8.6	/	1.9	2.7	/	/	/	/
COc1ccc(C2C(Oc3ccccc3)C(=O)N2c2cc(C)ccc2C)cc1OC (centres undefined)	3.3	-5.8	-3.7	-16.2	1.6	1.4	/	/
CN(C)c1ccc(-c2[nH][nH]c(=O)c2NC(=O)c2ccccn2)cc1	59.6*	/	/	4.9	/	/	6.8	44.9*
CCCCn1c(=O)cc(N2CCOCC2)[nH]c1=O	25.3*	2.0	-6.7	8.9	12.1	-0.3	2.5	1.9
Cc1ccc(C2C3=C(CCCC3=O)N=C3c4ccccc4C(=O)C32)cc1 (centres undefined)	33.5*	-15.5	1.2	-5.6	-9.4	-2.1	51.0*	54.7*
CCOC(=O)c1c(NC(=O)/C=C\C(=O)O)sc(C)c1-c1ccccc1	-0.3	12.6	0.9	-2.4	1.4	-0.3	/	/
CSc1ncc(Cl)c(C(=O)Nc2ccc(C)c(C)c2)n1	0.1	/	-0.9	6.5	-10.1	1.0	/	/
Cn1c(=O)c2cc(NC(=O)CCc3ccccc3)ccc2n1-c1ccccc1F	-0.4	/	/	1.9	/	/	/	/
CCOC(=O)c1c(-c2ccco2)csc1NC(=O)COC(=O)c1cnccn1	24.7*	/	5.1	2.1	1.2	-0.7	17.6	15.5*
Cc1ccc(C(C[N+](=O)[O-])c2c(N)n(C)c(=O)n(C)c2=O)cc1 (centres undefined)	31.9*	/	-10.4	-4.6	10.4	8.7	35.7*	43.9*
COc1ccc(NC(=O)c2cc(-c3ccc(C)o3)nc3ccccc23)c(OC)c1	4.7	/	/	-1.9	14.1	5.5	/	/
CC(=O)Nc1ccc(OCc2cn(CC(=O)c3ccc(O)cc3)nn2)cc1	68.1*	/	1.9	-5.1	/	/	83.1*	52.6*
O=C1Nc2ccc(Br)cc2/C1=C/C(=O)c1ccc2c(c1)OCO2	72.3*	/	5.1	14.6	54.7*	55.4*	92.9*	90.2*

From PubChem
